The text below walks through data of PubChem BioAssay AID894 (National Center for Advancing Translational Sciences (NCATS), 2007).

In all, about 150,000 compounds went through this assay and about 6,500 (4.3%) were called active. Roughly 12% stayed inconclusive and do not appear here. Calls come from the whole dose curve; as a rule, active = well fitted inhibition curve with a large enough effect (not every such curve was filed as active); inconclusive = small, poorly fitted or top-dose-only effect, or another doubt; inactive = no such curve, though single readings can be large or run the other way. The list comes from a sample in which actives are over-represented; it also holds similar structures and randomly drawn compounds.
% is set by controls: 0 for no effect and ±100 for the full control effect; potency is the fitted concentration of half-maximal effect.

Chain of 15-hydroxyprostaglandin dehydrogenase [NAD(+)] (Homo sapiens) (P15428 whole entry, looked up): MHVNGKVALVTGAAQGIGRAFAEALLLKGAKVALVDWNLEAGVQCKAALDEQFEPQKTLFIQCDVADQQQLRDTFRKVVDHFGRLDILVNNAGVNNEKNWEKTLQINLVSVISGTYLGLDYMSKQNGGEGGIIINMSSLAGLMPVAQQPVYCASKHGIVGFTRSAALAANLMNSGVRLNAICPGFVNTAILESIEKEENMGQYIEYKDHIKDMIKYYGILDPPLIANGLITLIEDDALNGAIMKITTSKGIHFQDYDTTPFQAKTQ

The target of this experiment is 15-hydroxyprostaglandin dehydrogenase [NAD(+)] (Homo sapiens) (UniProt P15428). The experiment is described as follows: qHTS Assay for Inhibitors of HPGD (15-Hydroxyprostaglandin Dehydrogenase). The following applies: purified HPGD, NADH fluorescence kinetic, PGE2 substrate; activity change, negative = inhibition: active compounds read low. An outline of the steps:
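20 nM HPGD preincubated 15 min at room temperature with compound in 50 mM Tris-HCl pH 8, 0.01% Tween 20. Started with 1 mM NAD+ and 30 uM prostaglandin E2; NADH fluorescence (360/450 nm) read 5 times over 30-s intervals, last minus first.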
Take `CN(CC(=O)NCCc1ccccc1)S(=O)(=O)c1cnc[nH]1`: the activity change, negative = inhibition was -0.3% (inactive). Same read-out and setting: the value for `O=C(NC1CC1)c1cccc(Br)c1` was -26.7% (inactive); that for `CCNc1nc(-c2cc3ccccc3o2)cs1` was -4.63% (inactive).

In the case of `C=CCNCCCCOc1ccccc1`, the activity change, negative = inhibition is -5.77% (inactive). The same measure, in the same setting: the value for `OC[C@H]1O[C@@H](n2cnc3c(NC4CCCC4)ncnc32)[C@H](O)[C@H]1O` was -4.78% (inactive); that for `O=C1NC(c2ccc(-c3ccccc3[N+](=O)[O-])o2)C(C(=O)c2ccc(Cl)cc2)C(O)(C(F)(F)F)N1` (stereo not given) was -3.47% (inactive).

For the compound `Cc1nc2ccccc2cc1C(=O)N/N=C/c1ccc([N+](=O)[O-])cc1`, the activity change, negative = inhibition was -5.88% (inactive).

In the case of `C=CCN1C(=O)C(Cc2ccc(OCC)cc2)SC1=Nc1ccc(C(=O)O)cc1` (stereo not given), the activity change, negative = inhibition is -8.9% (inactive).

Turning to `CCCCCCn1c(SCC(=O)c2ccccc2)nc2c1c(=O)[nH]c(=O)n2C`, the activity change, negative = inhibition was -21.9% (inactive). As to `O=C(NCc1ccccn1)c1cc(-c2ccccc2Cl)on1`, the Potency was 14.1 µM (active). With `O=C(CC1NCCNC1=O)Nc1cc(Cl)cc(Cl)c1` (stereo not given), the activity change, negative = inhibition was -10.9% (inactive). On the same count and under the same terms, then `Clc1ccccc1-c1cc(COc2ccc3ccccc3c2)no1`, with -25.6% (inactive); and `Cc1ncn(C23CC4CC(CC(O)(C4)C2)C3)n1`, with -6.48% (inactive). Turning to `COC(=O)c1ccc(COC(=O)c2c(C)nn(Cc3ccccc3Cl)c2Cl)o1`, the activity change, negative = inhibition is -23% (inactive). The same measure, in the same setting: then `O=S(=O)(NCCSc1ccccn1)c1ccc(Cl)cc1`, with -1.01% (inactive); and `Cn1cc(CCC(=O)NCc2ccc3c(c2)OCO3)c2ccccc21`, with -17.1% (inactive); and `O=C(CNS(=O)(=O)c1ccc(Br)s1)NCc1ccc2c(c1)OCO2`, with -7.58% (inactive). Same read-out and setting: then `O=C(CSc1nnc(-c2cccs2)n1-c1ccccc1)NCc1ccco1`, with -2.44% (inactive); and `O=C1CCC[C@@H]2CC(N3CCCCC3)C[C@@H]3CCN1[C@H]23` (stereo not given in full), with -1.93% (inactive). As to `O=C(CSc1n[nH]c(-c2cccnc2)n1)Nc1ccnc2ccccc12`, the Potency was 15.8 µM (active).

Turning to `CCCCCCCC[C@@H](O)/C=C/C=C/C=C\[C@@H](O)CCCC(=O)O`, the activity change, negative = inhibition is -0.184% (inactive). For the compound `O=S(=O)(Nc1ccc(Oc2ncccn2)c(Cl)c1)c1ccc(F)cc1`, the Potency is 35.5 µM (active). Consider `O=C(c1cc(-c2ccc(O)cc2)on1)N1CCCc2ccccc21`, for which the activity change, negative = inhibition is -28% (inactive).

As for `CCOC(=O)C1=C(C)Nc2sc(C(=O)c3ccc(Br)cc3)c(N)c2C1c1ccc(C(=O)OC)cc1` (stereo not given), the activity change, negative = inhibition was -7.23% (inactive). On the same count and under the same terms, then `O=C(NCC1CCCO1)C(C(=O)c1ccccc1)n1cc(Cl)ccc1=O` (stereo not given), with -7.62% (inactive); and `O=[N+]([O-])c1cc(C(F)(F)F)ccc1NN=C1CCCC1`, with -7.57% (inactive).

In the case of `CCn1cc(CNC(=O)c2cc([N+](=O)[O-])c(C)c([N+](=O)[O-])c2)cn1`, the activity change, negative = inhibition was -7.17% (inactive). As for `CCCCC/C=C\C/C=C\CCCCCCCCCC(=O)NCC(=O)O`, the activity change, negative = inhibition is -8.47% (inactive). Consider `CCCSc1nc2[nH]ncc2c(=O)[nH]1`, for which the activity change, negative = inhibition was -15.8% (inactive). For `N#Cc1ccc(C(=O)Nc2nc(-c3cccs3)c(C(=O)C(F)(F)F)s2)cc1`, the activity change, negative = inhibition is 3.33% (inactive). On the same count and under the same terms, the value for `COc1ccccc1-n1c(C)nc2cc(C(=O)NCc3ccc4c(c3)OCO4)ccc21` was -21.3% (inactive); that for `C=CCNC(=S)NNC(=O)COc1c(Cl)cc(Cl)cc1Cl` was -21.2% (inactive); that for `Cc1ccc(S(=O)(=O)c2ccc(Cl)cc2)cc1S(=O)(=O)NC(C(=O)O)C(C)C` (stereo not given) was -5.59% (inactive).

With `O=C1c2ccccc2S(=O)(=O)N1CC(O)Cn1c2ccccc2c2ccccc21` (stereo not given), the Potency was 8.91 µM (active). Take `Cc1ccc(NN=Nc2nc3c([nH]2)c(=O)n(C)c(=O)n3C)cc1`: the Potency was 22.4 µM (active). `CCCCOc1ccc(C(=O)NCc2ccncc2)cc1`: the activity change, negative = inhibition is -5.73% (inactive). Turning to `Clc1ccc(C2=CSC3=Nc4cccc5cccc(c45)N23)cc1`, the Potency is 7.94 µM (active).

`C=C/C1=C/Cc2ccccc2[C@H](C[N+](=O)[O-])C(C(=O)OC)(C(=O)OC)C1`: the activity change, negative = inhibition is -16.5% (inactive).

In the case of `COc1ccc(Br)cc1CN(C)CC(=O)Nc1cc(Cl)cc(Cl)c1`, the activity change, negative = inhibition is -12.1% (inactive). Still for that read-out and setting: then `CC(C)CNC(=O)COC(=O)c1ccccc1OCC(=O)Nc1ccc(Br)cc1`, with -5.33% (inactive); and `CCCC(C)C(=O)OCC(=O)Nc1c(Br)cc(C)cc1Br` (stereo not given), with -2.73% (inactive). Consider `CCCCC1N2CC3([N+](=O)[O-])CN1CC([N+](=O)[O-])(C2)C3(C)C` (stereo not given), for which the activity change, negative = inhibition is -8.6% (inactive). For the compound `COCCNC(=O)COc1ccc(C)c(C)c1`, the Potency was 20 µM (active). With `COc1cc(OC)cc(C(=O)NCCSCc2ccco2)c1`, the Potency is 20 µM (active). With `CC(C)(C)c1ccc(Oc2ccc(N)cc2)cc1`, the Potency was 28.2 µM (active). `COc1ccccc1CNC(=O)c1ccc(SC)cc1OC`: the Potency is 22.4 µM (active).

Consider `Cn1c(=O)c(Sc2ccc(Cl)cc2)c(O)c2ccccc21`, for which the activity change, negative = inhibition is -12.7% (inactive). Regarding `Cc1cn(C2OC[C@@H](O)[C@@H]2CO)c(=O)[nH]c1=O` (stereo not given in full), the activity change, negative = inhibition is -7.64% (inactive). Same read-out and setting: then `COc1ccc(Cl)cc1-n1c(C)cc(C(=O)OCC(=O)N2CC(=O)Nc3ccccc32)c1C`, with -10% (inactive).

Turning to `Cc1ccc(NC(=S)NCc2ccccc2Cl)c(C)c1`, the activity change, negative = inhibition was -27.2% (inactive). Consider `O=C(CSc1nc(-c2ccco2)cc(C(F)(F)F)n1)NCc1cccs1`, for which the activity change, negative = inhibition is -3.58% (inactive). In the case of `Cc1ccc(C)c(NC(=S)NNC(=O)c2csc(C)c2)c1`, the activity change, negative = inhibition is -5.84% (inactive). For `O=C(COC(=O)CCC(=O)c1cccs1)NCc1ccco1`, the activity change, negative = inhibition was -9.26% (inactive). `CC1=C(C)CC2C(=O)N(c3cccc4ccccc34)C(=O)C2C1` (stereo not given): the Potency is 25.1 µM (active). With `O=C(CSc1nc2ccccc2[nH]1)Nc1nc(-c2ccccc2)c(-c2ccccc2)o1`, the activity change, negative = inhibition was -28.7% (inactive).

In the case of `C=CCn1c(SCC(=O)Nc2nc3ccccc3s2)nnc1-c1ccccc1O`, the activity change, negative = inhibition is -10.2% (inactive).

Take `N=c1c2c3c(sc2ncn1N)CCCCC3`: the activity change, negative = inhibition is -10.1% (inactive).

Regarding `CCCc1cc(=O)[nH]c(SCC(=O)OCc2ccccc2)n1`, the activity change, negative = inhibition is -12.3% (inactive).

With `O=C(NCCCCCCNC(=O)NCc1ccco1)NCc1ccco1`, the activity change, negative = inhibition is -9.22% (inactive).

For the compound `Cc1ccc(-c2cc(=O)c3ccc(Cl)cc3[nH]2)cc1`, the activity change, negative = inhibition was -2.76% (inactive).
